{"source": "PubChem BioAssay (NCI)", "note": "This is part of a sample that, as a whole, favours compounds with a hit. Of some 79,000 tested, about 15% had one in any assay. Values without a mark were called inactive. The source made the active and inactive calls. Rule as the data show it: active = growth inhibition above about 70%; inactive = the rest."}
{"assay": "NCI Yeast Anticancer Drug Screen. Data for the mlh1 rad18 strain (AID 175)", "settings": "S. cerevisiae mlh1 rad18 strain growth inhibition; at 50.0 µM; hits give high values", "summary_of_the_method": "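A repair-deficient yeast strain is exposed to test compound, and growth is scored relative to vehicle-treated controls.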"}
{"smiles": "CCOC(=O)C(CC)(C(=O)OCC)C(C)CC", "note": "(stereo not given)", "growth inhibition": "-1.25%"}
{"smiles": "Cc1ccc(S(=O)(=O)C(CCC(=O)c2ccccc2)(CCC(=O)c2ccccc2)[N+](=O)[O-])cc1", "growth inhibition": "0%"}
{"smiles": "CCC[CH2][Sn]([CH2]CCC)([O]C(=O)c1cccc(F)c1F)[O][Sn]([CH2]CCC)([CH2]CCC)[O]C(=O)c1cccc(F)c1F", "growth inhibition": "86% (active)"}
{"smiles": "O=C1c2ccccc2C2(O)NC(=S)N(c3ccccc3)C12O", "note": "(stereo not given)", "growth inhibition": "-2.1%"}
{"smiles": "NC(C(=O)O)C(F)(F)C(=O)O", "note": "(stereo not given)", "growth inhibition": "-1.15%"}
{"smiles": "CC1=C(C)Cc2c(-c3ccccc3)oc(-c3ccccc3)c2C1", "growth inhibition": "-16.4%"}
{"smiles": "O=C(O)c1ccc2c([N+](=O)[O-])cccc2n1", "growth inhibition": "19.9%"}
{"smiles": "O=[N+]([O-])c1ccc(Oc2cccc3ccccc23)c([N+](=O)[O-])c1", "growth inhibition": "38.8%"}
{"smiles": "CCOc1ncnc2ccc(Cl)cc12", "growth inhibition": "0%"}
{"smiles": "CN(C)c1nc(NN)c2c(-c3ccccc3)c(-c3ccccc3)oc2n1", "growth inhibition": "-11.2%"}
{"smiles": "CCOC(=O)NCc1cccc2ccccc12", "growth inhibition": "2.5%"}
{"smiles": "NNC(=O)c1cccc(C(=O)NN)n1", "growth inhibition": "15.1%"}
{"smiles": "Cc1cccc(N=NC2Sc3nc4ccccc4n3C2=O)c1", "note": "(stereo not given)", "growth inhibition": "2.9%"}
{"smiles": "O=C(/C=C/c1ccc(O)c(O)c1)c1ccc(O)cc1O", "growth inhibition": "-38.9%"}
{"smiles": "CCCCCCCCCCCCCC(=O)Oc1ccc([N+](=O)[O-])cc1", "growth inhibition": "14.4%"}
{"smiles": "COc1ccc(-c2nnc(-c3ccc(OC)cc3)nn2)cc1", "growth inhibition": "-3%"}
{"smiles": "[O-][n+]1c2ccc(Cl)cc2nc2ccc(Cl)cc21", "growth inhibition": "-4.6%"}
{"smiles": "CN1C(=O)CC2(C)c3cc(O)ccc3N(C)C12", "note": "(stereo not given)", "growth inhibition": "-81.7%"}
{"smiles": "CN1NC(c2ccccc2)=NN=C1c1ccccc1", "growth inhibition": "3.65%"}
{"smiles": "Cc1ccc(C2(O)c3ccccc3N=NN2C)cc1", "note": "(stereo not given)", "growth inhibition": "9.75%"}
{"smiles": "Nc1ncnc(N)c1NC(=O)c1ccccc1", "growth inhibition": "14.6%"}
{"smiles": "S=C(/C=C1\\SC(=Nc2ccccc2)C(=Nc2ccccc2)N1c1ccccc1)Nc1ccccc1", "growth inhibition": "1.35%"}
{"smiles": "CNc1ccccc1C(=O)N/N=C/c1cccc([N+](=O)[O-])c1", "growth inhibition": "-8.9%"}
{"smiles": "CCCCCCCCSc1nc(Nc2cc(C(C)(C)C)c(O)c(C(C)(C)C)c2)nc(SCCCCCCCC)n1", "growth inhibition": "28.4%"}
{"smiles": "Nc1cc(=O)c2n[nH]nc2[nH]1", "growth inhibition": "-16.9%"}
{"smiles": "CCCCCCCCCCCCCCCCCC[N+](C)(C)Cc1c(Cl)c(Cl)c(Cl)c(Cl)c1Cl", "growth inhibition": "1.65%"}
{"smiles": "CCNC(=O)NCC", "growth inhibition": "-3.4%"}
{"smiles": "COc1ccccc1C(=O)C(CN(C)C)CN(C)C", "growth inhibition": "13.7%"}
{"smiles": "O=C1C=C(N2CCCC2)CC1", "growth inhibition": "6.25%"}
{"smiles": "COC(=O)C1C(C(=O)OC)C(C(=O)OC)C1C(=O)OC", "note": "(stereo not given)", "growth inhibition": "26.9%"}
{"smiles": "O=C(SCCN1CCCC1)C(O)(c1ccccc1)C1CCCC1", "note": "(stereo not given)", "growth inhibition": "11.7%"}
{"smiles": "CC(=O)C1=CCC2[C@H]3CC=C4C[C@H](O)CC[C@@]4(C)C3CC[C@@]12C", "note": "(stereo not given in full)", "growth inhibition": "37.7%"}
{"smiles": "O=C(c1ccccc1)c1ccccc1NCC(O)COc1cccc2ccccc12", "note": "(stereo not given)", "growth inhibition": "-4.2%"}
{"smiles": "O=C(CCN1CCC2CCC(C2)C1)c1ccc(Cl)cc1", "note": "(stereo not given)", "growth inhibition": "-7.3%"}
{"smiles": "O=C(O)c1cc(O)c(C(=O)O)cc1O", "growth inhibition": "0.3%"}
{"smiles": "CCOC(=O)c1[nH]n(-c2ccccc2)c(=O)c1C=NC(=S)c1cccnc1", "growth inhibition": "-16.5%"}
{"smiles": "CCCCSc1nc(NCC)nc(NCC)n1", "growth inhibition": "41.9%"}
{"smiles": "CC(C)C(NC(=O)C1CCCN1)P(=O)(O)O", "note": "(stereo not given)", "growth inhibition": "5.9%"}
{"smiles": "COc1cc(OC)c2c(c1)OC(c1ccccc1)CC2=O", "note": "(stereo not given)", "growth inhibition": "11.8%"}
{"smiles": "CCC(CC)(CO)CO", "growth inhibition": "-1.55%"}
